Reference: PubChem BioAssay AID1159580 (chemical genetic matrix, 2015)
Values joined by “and” are separate entries in the source; they are usually repeats but may differ in a detail not shown here. Identical values can stand only once. Among all 5,500 compounds or so, about 2,000 (36%) were called active. Inconclusive results (about 18%) are left out. No stated cut-off is given here; in the data, active means normalized growth mostly below about 0.91 (no sharp cut-off); inconclusive means no clear call, values can overlap the other calls; inactive means mostly above about 0.92. The list shows a part of the results. Where a structure was tested more than once in an assay, its records may differ in their call.

Assay: chemical genetic growth profiling, strain panel (AID 1159580);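 further: tested at 20 µM; growth read once vehicle control cultures reached saturation at 30 °C; 1 = growth at the plate median or of vehicle wells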
Conditions: growth OD

CN(C)CCCN1c2ccccc2Sc2ccc(C(F)(F)F)cc21
normalized growth (S. cerevisiae deletion strains, locus YJR066W, strain TOR1, stronger effect = lower value): 0.981 (inactive) | normalized growth (S. cerevisiae deletion strains, locus YJR075W, strain HOC1, stronger effect = lower value): 1.01 (inactive) | normalized growth (S. cerevisiae deletion strains, locus YKL009W, strain mrt4, stronger effect = lower value): 0.944 (inactive) | normalized growth (S. cerevisiae deletion strains, locus YKL068W, stronger effect = lower value): 0.991 (inactive) | normalized growth (S. cerevisiae deletion strains, locus YKL085W, strain MDH1 (second series), stronger effect = lower value): 0.994 (inactive) | normalized growth (S. cerevisiae deletion strains, locus YKL085W, strain MDH1, stronger effect = lower value): 0.994 (inactive) | normalized growth (S. cerevisiae deletion strains, locus YKL160W, strain elf1, stronger effect = lower value): 0.997 (inactive) | normalized growth (S. cerevisiae deletion strains, locus YKL190W, strain CNB1, stronger effect = lower value): 0.995 (inactive) | normalized growth (S. cerevisiae deletion strains, locus YKR001C, strain vps1, stronger effect = lower value): 0.978 (inactive) | normalized growth (S. cerevisiae deletion strains, locus YKR026C, strain gcn3, stronger effect = lower value): 1.02 (inactive) | normalized growth (S. cerevisiae deletion strains, locus YKR091W, strain srl3, stronger effect = lower value): 1.02 (inactive) | normalized growth (S. cerevisiae deletion strains, locus YLL001W, strain dnm1, stronger effect = lower value): 1 (inactive) | normalized growth (S. cerevisiae deletion strains, locus YLL026W, stronger effect = lower value): 1 (inactive) | normalized growth (S. cerevisiae deletion strains, locus YLL041C, strain sdh2, stronger effect = lower value): 1.01 (inactive) | normalized growth (S. cerevisiae deletion strains, locus YLR027C, strain aat2, stronger effect = lower value): 0.992 (inactive) | normalized growth (S. cerevisiae deletion strains, locus YLR039C, strain RIC1, stronger effect = lower value): 0.901 (inactive) | normalized growth (S. cerevisiae deletion strains, locus YLR058C, strain SHM2, stronger effect = lower value): 0.977 (inactive) | normalized growth (S. cerevisiae deletion strains, locus YLR102C, strain apc9, stronger effect = lower value): 0.979 (inactive) | normalized growth (S. cerevisiae deletion strains, locus YLR113W, strain HOG1, stronger effect = lower value): 0.979 (inactive) | normalized growth (S. cerevisiae deletion strains, locus YLR221C, strain rsa3, stronger effect = lower value): 0.977 (inactive) | normalized growth (S. cerevisiae deletion strains, locus YLR258W, strain gsy2, stronger effect = lower value): 0.989 (inactive) | normalized growth (S. cerevisiae deletion strains, locus YLR262C, strain YPT6 (second series), stronger effect = lower value): 1.16 [resistant] (active) | normalized growth (S. cerevisiae deletion strains, locus YLR262C, strain YPT6, stronger effect = lower value): 0.87 (inactive) | normalized growth (S. cerevisiae deletion strains, locus YLR268W, strain sec22, stronger effect = lower value): 1.05 (inactive) | normalized growth (S. cerevisiae deletion strains, locus YLR320W, strain mms22, stronger effect = lower value): 1.06 (inactive) | normalized growth (S. cerevisiae deletion strains, locus YLR330W, strain CHS5, stronger effect = lower value): 0.989 (inactive) | normalized growth (S. cerevisiae deletion strains, locus YLR342W, strain FKS1 (second series), stronger effect = lower value): 1 (inactive) | normalized growth (S. cerevisiae deletion strains, locus YLR342W, strain FKS1, stronger effect = lower value): 1.02 (inactive) | normalized growth (S. cerevisiae deletion strains, locus YLR357W, strain rsc2, stronger effect = lower value): 1.02 (inactive) | normalized growth (S. cerevisiae deletion strains, locus YLR370C, strain arc18, stronger effect = lower value): 1 (inactive) | normalized growth (S. cerevisiae deletion strains, locus YLR371W, strain rom2, stronger effect = lower value): 0.955 (inactive) | normalized growth (S. cerevisiae deletion strains, locus YLR384C, strain iki3, stronger effect = lower value): 1.01 (inactive) | normalized growth (S. cerevisiae deletion strains, locus YLR418C, strain cdc73, stronger effect = lower value): 0.958 (inactive) | normalized growth (S. cerevisiae deletion strains, locus YML016C, strain PPZ1, stronger effect = lower value): 0.994 (inactive) | normalized growth (S. cerevisiae deletion strains, locus YML032C, strain rad52, stronger effect = lower value): 0.989 (inactive) | normalized growth (S. cerevisiae deletion strains, locus YML120C, strain ndi1, stronger effect = lower value): 0.97 (inactive) | normalized growth (S. cerevisiae deletion strains, locus YML124C, strain tub3, stronger effect = lower value): 0.976 (inactive) | normalized growth (S. cerevisiae deletion strains, locus YMR058W, strain fet3, stronger effect = lower value): 0.999 (inactive) | normalized growth (S. cerevisiae deletion strains, locus YMR078C, strain ctf18, stronger effect = lower value): 0.961 (inactive) | normalized growth (S. cerevisiae deletion strains, locus YMR125W, strain sto1, stronger effect = lower value): 0.992 (inactive) | normalized growth (S. cerevisiae deletion strains, locus YMR129W, stronger effect = lower value): 1.02 (inactive) | normalized growth (S. cerevisiae deletion strains, locus YMR205C, strain PFK2, stronger effect = lower value): 1.01 (inactive) | normalized growth (S. cerevisiae deletion strains, locus YMR223W, strain ubp8, stronger effect = lower value): 0.969 (inactive) | normalized growth (S. cerevisiae deletion strains, locus YMR263W, strain SAP30, stronger effect = lower value): 0.988 (inactive) and 0.998 (inactive) | normalized growth (S. cerevisiae deletion strains, locus YMR307W, strain GAS1, stronger effect = lower value): 1.05 (inactive) and 1.01 (inactive) | normalized growth (S. cerevisiae deletion strains, locus YNL067W, strain RPL9B, stronger effect = lower value): 1.01 (inactive) | normalized growth (S. cerevisiae deletion strains, locus YNL071W, strain lat1, stronger effect = lower value): 1.01 (inactive) | normalized growth (S. cerevisiae deletion strains, locus YNL128W, strain TEP1, stronger effect = lower value): 0.968 (inactive) and 1.11 [resistant] (active) | normalized growth (S. cerevisiae deletion strains, locus YNL153C, strain GIM3, stronger effect = lower value): 1.01 (inactive) | normalized growth (S. cerevisiae deletion strains, locus YNL175C, strain NOP13, stronger effect = lower value): 1.01 (inactive) | normalized growth (S. cerevisiae deletion strains, locus YNL183C, strain NPR1, stronger effect = lower value): 0.962 (inactive) | normalized growth (S. cerevisiae deletion strains, locus YNL197C, strain WHI3, stronger effect = lower value): 1.03 (inactive) | normalized growth (S. cerevisiae deletion strains, locus YNL209W, strain ssb2, stronger effect = lower value): 0.986 (inactive) | normalized growth (S. cerevisiae deletion strains, locus YNL224C, strain SQS1, stronger effect = lower value): 1.03 (inactive) | normalized growth (S. cerevisiae deletion strains, locus YNL233W, strain BNI4, stronger effect = lower value): 1.02 (inactive) | normalized growth (S. cerevisiae deletion strains, locus YNL248C, strain rpa49, stronger effect = lower value): 0.953 (inactive) | normalized growth (S. cerevisiae deletion strains, locus YNL250W, strain rad50, stronger effect = lower value): 0.963 (inactive) | normalized growth (S. cerevisiae deletion strains, locus YNL271C, strain bni1, stronger effect = lower value): 0.982 (inactive) | normalized growth (S. cerevisiae deletion strains, locus YNL298W, strain CLA4, stronger effect = lower value): 0.954 (inactive) | normalized growth (S. cerevisiae deletion strains, locus YNL307C, strain MCK1, stronger effect = lower value): 0.987 (inactive) | normalized growth (S. cerevisiae deletion strains, locus YNL322C, strain KRE1 (second series), stronger effect = lower value): 1.03 (inactive) | normalized growth (S. cerevisiae deletion strains, locus YNL322C, strain KRE1, stronger effect = lower value): 0.993 (inactive) and 0.907 (inactive) | normalized growth (S. cerevisiae deletion strains, locus YNR049C, strain mso1, stronger effect = lower value): 1.02 (inactive) | normalized growth (S. cerevisiae deletion strains, locus YNR052C, strain pop2, stronger effect = lower value): 0.962 (inactive) | normalized growth (S. cerevisiae deletion strains, locus YOL006C, strain TOP1, stronger effect = lower value): 0.611 (inactive) | normalized growth (S. cerevisiae deletion strains, locus YOL012C, strain htz1): 1.01 (inactive) | normalized growth (S. cerevisiae deletion strains, locus YOL147C, strain pex11, stronger effect = lower value): 0.991 (inactive) | normalized growth (S. cerevisiae deletion strains, locus YOR001W, strain rrp6, stronger effect = lower value): 0.938 (inactive) | normalized growth (S. cerevisiae deletion strains, locus YOR061W, strain CKA2, stronger effect = lower value): 0.967 (inactive) | normalized growth (S. cerevisiae deletion strains, locus YOR069W, strain VPS5, stronger effect = lower value): 0.987 (inactive) | normalized growth (S. cerevisiae deletion strains, locus YOR070C, strain gyp1, stronger effect = lower value): 1.01 (inactive) | normalized growth (S. cerevisiae deletion strains, locus YOR080W, strain dia2, stronger effect = lower value): 1.03 (inactive) | normalized growth (S. cerevisiae deletion strains, locus YOR083W, strain WHI5 (second series), stronger effect = lower value): 0.946 (inactive) | normalized growth (S. cerevisiae deletion strains, locus YOR083W, strain WHI5, stronger effect = lower value): 0.954 (inactive) | normalized growth (S. cerevisiae deletion strains, locus YOR106W, strain vam3, stronger effect = lower value): 0.561 (active) | normalized growth (S. cerevisiae deletion strains, locus YOR136W, strain idh2, stronger effect = lower value): 0.972 (inactive) | normalized growth (S. cerevisiae deletion strains, locus YOR144C, strain elg1, stronger effect = lower value): 0.974 (inactive) | normalized growth (S. cerevisiae deletion strains, locus YOR184W, strain ser1, stronger effect = lower value): 0.96 (inactive) | normalized growth (S. cerevisiae deletion strains, locus YOR231W, strain MKK1, stronger effect = lower value): 0.978 (inactive) | normalized growth (S. cerevisiae deletion strains, locus YOR265W, strain rbl2, stronger effect = lower value): 1.01 (inactive) | normalized growth (S. cerevisiae deletion strains, locus YOR270C, strain vph1, stronger effect = lower value): 0.737 (active) | normalized growth (S. cerevisiae deletion strains, locus YOR290C, strain snf2, stronger effect = lower value): 0.989 (inactive) | normalized growth (S. cerevisiae deletion strains, locus YOR316C, strain cot1, stronger effect = lower value): 0.965 (inactive) | normalized growth (S. cerevisiae deletion strains, locus YPL051W, strain arl3, stronger effect = lower value): 0.966 (inactive) | normalized growth (S. cerevisiae deletion strains, locus YPL055C, strain LGE1, stronger effect = lower value): 0.968 (inactive) and 0.953 (inactive) | normalized growth (S. cerevisiae deletion strains, locus YPL078C, strain atp4, stronger effect = lower value): 0.992 (inactive) | normalized growth (S. cerevisiae deletion strains, locus YPL106C, strain sse1, stronger effect = lower value): 0.911 (inactive) | normalized growth (S. cerevisiae deletion strains, locus YPL240C, strain hsp82, stronger effect = lower value): 1.03 (inactive) | normalized growth (S. cerevisiae deletion strains, locus YPL241C, strain CIN2, stronger effect = lower value): 0.996 (inactive) and 0.976 (inactive) | normalized growth (S. cerevisiae deletion strains, locus YPL256C, strain CLN2, stronger effect = lower value): 0.988 (inactive) | normalized growth (S. cerevisiae deletion strains, locus YPR119W, strain clb2, stronger effect = lower value): 0.982 (inactive) | normalized growth (S. cerevisiae deletion strains, locus YPR141C, strain kar3, stronger effect = lower value): 0.926 (inactive) | normalized growth (S. cerevisiae deletion strains, locus YPR163C, strain tif3, stronger effect = lower value): 0.979 (inactive) | normalized growth (S. cerevisiae deletion strains, locus YPR167C, strain met16, stronger effect = lower value): 0.981 (inactive) | normalized growth (S. cerevisiae deletion strains, strain wtn01, stronger effect = lower value): 0.981 (inactive) | normalized growth (S. cerevisiae strains, strain wild type, stronger effect = lower value): 0.979 (inactive)
